Here are results for six sequences from publication PMC11006913.

Holding throughout (assay): PBM; 200 nM protein, PBS
What all share (settings): dsDNA, one strand shown

The target in assay [1] is HESX1 (Homo sapiens, UniProt Q9UBX0 95-180, R165K).
Assay [2] concerns the target SHOX (Homo sapiens, UniProt O15266 103-189).
Another assay addresses ALX4 (Homo sapiens, UniProt Q9H161 200-286, Q225E).
Assay [3] deals with HESX1 (Homo sapiens, UniProt Q9UBX0 95-180).
The target in the next assay is MSX2 (Homo sapiens, UniProt P35548 130-214, R199I).
Assay [4] deals with ALX1 (Homo sapiens, UniProt Q15699 118-204, L144V).
Assay [5] has as its target ALX3 (Homo sapiens, UniProt O95076 139-225, N203Q).
For assay [6], the target named is SHOX (Homo sapiens, UniProt O15266 103-189, R173C).
Assay [7] concerns the target ALX1 (Homo sapiens, UniProt Q15699 118-204, L144R).
For assay [8], the target named is ALX3 (Homo sapiens, UniProt O95076 139-225).
Assay [9] concerns the target PROP1 (Homo sapiens, UniProt O75360 56-141).
Assay [10] deals with HESX1 (Homo sapiens, UniProt Q9UBX0 95-180, R109Q).
The target of assay [11] is PROP1 (Homo sapiens, UniProt O75360 56-141, R99H).
Assay [12] concerns the target ALX3 (Homo sapiens, UniProt O95076 139-225, L168Q).
For assay [13], the target named is HESX1 (Homo sapiens, UniProt Q9UBX0 95-180, P111T).
The target of assay [14] is ALX3 (Homo sapiens, UniProt O95076 139-225, L168V).
Assay [15] addresses PROP1 (Homo sapiens, UniProt O75360 56-141, F88S).
The target of assay [16] is HESX1 (Homo sapiens, UniProt Q9UBX0 95-180, F115L).
Assay [17] concerns the target ALX1 (Homo sapiens, UniProt Q15699 118-204).
For assay [18], the target named is ALX3 (Homo sapiens, UniProt O95076 139-225, N203S).
Chain of ALX3 (Homo sapiens, UniProt O95076 139-225, N203S) (O95076 139-225 N203S): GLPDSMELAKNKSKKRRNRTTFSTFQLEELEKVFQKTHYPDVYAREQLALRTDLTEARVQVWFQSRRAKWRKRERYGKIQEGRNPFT

Chain of HESX1 (Homo sapiens, UniProt Q9UBX0 95-180, R109Q) (Q9UBX0 95-180 R109Q): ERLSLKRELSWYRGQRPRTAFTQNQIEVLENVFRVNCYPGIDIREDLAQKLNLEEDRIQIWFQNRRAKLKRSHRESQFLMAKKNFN
Chain of MSX2 (P35548 130-214 R199I): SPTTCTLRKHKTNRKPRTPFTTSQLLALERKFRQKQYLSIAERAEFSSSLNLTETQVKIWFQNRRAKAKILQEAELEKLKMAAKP
Chain of ALX1 (Homo sapiens, UniProt Q15699 118-204) (Q15699 118-204): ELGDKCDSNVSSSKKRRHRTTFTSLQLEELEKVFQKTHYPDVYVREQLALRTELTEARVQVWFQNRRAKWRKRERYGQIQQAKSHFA
Chain of SHOX (Homo sapiens, UniProt O15266 103-189, R173C) (O15266 103-189 R173C): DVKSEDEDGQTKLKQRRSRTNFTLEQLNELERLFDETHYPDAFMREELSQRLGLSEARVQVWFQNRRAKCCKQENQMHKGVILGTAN
Chain of ALX3 (Homo sapiens, UniProt O95076 139-225, L168Q) (O95076 139-225 L168Q): as the sequence (O95076 139-225 N203S) above, with L30Q, S65N counted along it
Chain of HESX1 (Homo sapiens, UniProt Q9UBX0 95-180, R165K) (Q9UBX0 95-180 R165K): as the sequence (Q9UBX0 95-180 R109Q) above, with Q15R, R71K counted along it
Chain of SHOX (Homo sapiens, UniProt O15266 103-189) (O15266 103-189): as the sequence (O15266 103-189 R173C) above, with C71R counted along it
Chain of ALX3 (Homo sapiens, UniProt O95076 139-225) (O95076 139-225): as the sequence (O95076 139-225 N203S) above, with S65N counted along it
Chain of PROP1 (Homo sapiens, UniProt O75360 56-141) (O75360 56-141): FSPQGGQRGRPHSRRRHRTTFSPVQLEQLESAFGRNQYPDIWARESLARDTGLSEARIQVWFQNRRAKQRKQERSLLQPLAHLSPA
Chain of PROP1 (Homo sapiens, UniProt O75360 56-141, R99H) (O75360 56-141 R99H): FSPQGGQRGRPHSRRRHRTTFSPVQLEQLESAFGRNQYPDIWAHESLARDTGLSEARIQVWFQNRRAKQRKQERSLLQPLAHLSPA
Chain of HESX1 (Homo sapiens, UniProt Q9UBX0 95-180, P111T) (Q9UBX0 95-180 P111T): as the sequence (Q9UBX0 95-180 R109Q) above, with Q15R, P17T counted along it
Chain of PROP1 (Homo sapiens, UniProt O75360 56-141, F88S) (O75360 56-141 F88S): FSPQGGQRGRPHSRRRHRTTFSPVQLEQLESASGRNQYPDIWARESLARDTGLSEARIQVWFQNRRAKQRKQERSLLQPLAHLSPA
Chain of ALX4 (Q9H161 200-286 Q225E): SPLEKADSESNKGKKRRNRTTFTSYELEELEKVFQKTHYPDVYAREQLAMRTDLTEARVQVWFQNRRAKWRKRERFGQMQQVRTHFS
Chain of ALX1 (Homo sapiens, UniProt Q15699 118-204, L144V) (Q15699 118-204 L144V): as the sequence (Q15699 118-204) above, with L27V counted along it
Chain of HESX1 (Homo sapiens, UniProt Q9UBX0 95-180, F115L) (Q9UBX0 95-180 F115L): as the sequence (Q9UBX0 95-180 R109Q) above, with Q15R, F21L counted along it
Chain of ALX1 (Homo sapiens, UniProt Q15699 118-204, L144R) (Q15699 118-204 L144R): as the sequence (Q15699 118-204) above, with L27R counted along it
Chain of HESX1 (Homo sapiens, UniProt Q9UBX0 95-180) (Q9UBX0 95-180): as the sequence (Q9UBX0 95-180 R109Q) above, with Q15R counted along it
Chain of ALX3 (Homo sapiens, UniProt O95076 139-225, L168V) (O95076 139-225 L168V): as the sequence (O95076 139-225 N203S) above, with L30V, S65N counted along it
Chain of ALX3 (Homo sapiens, UniProt O95076 139-225, N203Q) (O95076 139-225 N203Q): as the sequence (O95076 139-225 N203S) above, with S65Q counted along it

In the case of TCAATTAA, the binding signal with HESX1 [1] is 13.4 upbm affinity estimate (log intensity, higher = more binding, comparable within an allelic series); with SHOX [2], 12.4 upbm affinity estimate (log intensity, higher = more binding, comparable within an allelic series); in the assay with ALX4, 13.8 upbm affinity estimate (log intensity, higher = more binding, comparable within an allelic series); with HESX1 [3], 13.2 upbm affinity estimate (log intensity, higher = more binding, comparable within an allelic series); in the assay with MSX2 it was 12.8 upbm affinity estimate (log intensity, higher = more binding, comparable within an allelic series); with ALX1 [4] it was 12 upbm affinity estimate (log intensity, higher = more binding, comparable within an allelic series). Besides, the binding signal in the assay with ALX3 [5] was 8.44 upbm affinity estimate (log intensity, higher = more binding, comparable within an allelic series); in the assay with SHOX [6], 9.85 upbm affinity estimate (log intensity, higher = more binding, comparable within an allelic series); in the assay with ALX1 [7], 11.7 upbm affinity estimate (log intensity, higher = more binding, comparable within an allelic series); in the assay with ALX3 [8], 12.7 upbm affinity estimate (log intensity, higher = more binding, comparable within an allelic series); in the assay with PROP1 [9], 11.6 upbm affinity estimate (log intensity, higher = more binding, comparable within an allelic series); in the assay with HESX1 [10], 9.91 upbm affinity estimate (log intensity, higher = more binding, comparable within an allelic series). The binding signal with PROP1 [11] was 12 upbm affinity estimate (log intensity, higher = more binding, comparable within an allelic series); with ALX3 [12], 11 upbm affinity estimate (log intensity, higher = more binding, comparable within an allelic series); with HESX1 [13], 11.9 upbm affinity estimate (log intensity, higher = more binding, comparable within an allelic series); with ALX3 [14] it was 10.5 upbm affinity estimate (log intensity, higher = more binding, comparable within an allelic series); in the assay with PROP1 [15] it was 7.83 upbm affinity estimate (log intensity, higher = more binding, comparable within an allelic series); with HESX1 [16], 7.87 upbm affinity estimate (log intensity, higher = more binding, comparable within an allelic series). In addition, the binding signal was 12.6 upbm affinity estimate (log intensity, higher = more binding, comparable within an allelic series) with ALX1 [17] and 8.6 upbm affinity estimate (log intensity, higher = more binding, comparable within an allelic series) with ALX3 [18].
AATTAATC: the binding signal in the assay with HESX1 [1] is 11.9 upbm affinity estimate (log intensity, higher = more binding, comparable within an allelic series); in the assay with SHOX [2], 11.9 upbm affinity estimate (log intensity, higher = more binding, comparable within an allelic series); with ALX4, 13.2 upbm affinity estimate (log intensity, higher = more binding, comparable within an allelic series); in the assay with HESX1 [3] it was 12 upbm affinity estimate (log intensity, higher = more binding, comparable within an allelic series); with MSX2, 12.3 upbm affinity estimate (log intensity, higher = more binding, comparable within an allelic series); in the assay with ALX1 [4], 11.9 upbm affinity estimate (log intensity, higher = more binding, comparable within an allelic series). In addition, the binding signal with ALX3 [5] was 8.39 upbm affinity estimate (log intensity, higher = more binding, comparable within an allelic series); with SHOX [6], 9.4 upbm affinity estimate (log intensity, higher = more binding, comparable within an allelic series); with ALX1 [7], 11.6 upbm affinity estimate (log intensity, higher = more binding, comparable within an allelic series); with ALX3 [8], 12.5 upbm affinity estimate (log intensity, higher = more binding, comparable within an allelic series); with PROP1 [9], 11.2 upbm affinity estimate (log intensity, higher = more binding, comparable within an allelic series); in the assay with HESX1 [10], 9.36 upbm affinity estimate (log intensity, higher = more binding, comparable within an allelic series). For the same sequence, the binding signal with PROP1 [11] was 11.1 upbm affinity estimate (log intensity, higher = more binding, comparable within an allelic series); in the assay with ALX3 [12], 10.6 upbm affinity estimate (log intensity, higher = more binding, comparable within an allelic series); with HESX1 [13], 10.7 upbm affinity estimate (log intensity, higher = more binding, comparable within an allelic series); with ALX3 [14], 10.2 upbm affinity estimate (log intensity, higher = more binding, comparable within an allelic series); in the assay with PROP1 [15], 7.81 upbm affinity estimate (log intensity, higher = more binding, comparable within an allelic series); in the assay with HESX1 [16] it was 7.79 upbm affinity estimate (log intensity, higher = more binding, comparable within an allelic series). Also, the binding signal with ALX1 [17] is 12.3 upbm affinity estimate (log intensity, higher = more binding, comparable within an allelic series); with ALX3 [18], 8.52 upbm affinity estimate (log intensity, higher = more binding, comparable within an allelic series).
Regarding CCAGGTCC, the binding signal was 6.37 upbm affinity estimate (log intensity, higher = more binding, comparable within an allelic series) with HESX1 [1]; 6.39 upbm affinity estimate (log intensity, higher = more binding, comparable within an allelic series) in the assay with HESX1 [3]; 6.63 upbm affinity estimate (log intensity, higher = more binding, comparable within an allelic series) with PROP1 [9]; 6.29 upbm affinity estimate (log intensity, higher = more binding, comparable within an allelic series) in the assay with HESX1 [10]; 6.65 upbm affinity estimate (log intensity, higher = more binding, comparable within an allelic series) in the assay with PROP1 [11]; 6.38 upbm affinity estimate (log intensity, higher = more binding, comparable within an allelic series) with HESX1 [13]. The binding signal with PROP1 [15] is 6.38 upbm affinity estimate (log intensity, higher = more binding, comparable within an allelic series); in the assay with HESX1 [16], 6.42 upbm affinity estimate (log intensity, higher = more binding, comparable within an allelic series).
For the sequence AATTAACA, the binding signal was 11.9 upbm affinity estimate (log intensity, higher = more binding, comparable within an allelic series) with HESX1 [1]; 11.9 upbm affinity estimate (log intensity, higher = more binding, comparable within an allelic series) with SHOX [2]; 13.2 upbm affinity estimate (log intensity, higher = more binding, comparable within an allelic series) with ALX4; 12 upbm affinity estimate (log intensity, higher = more binding, comparable within an allelic series) with HESX1 [3]; 12.4 upbm affinity estimate (log intensity, higher = more binding, comparable within an allelic series) with MSX2; 11.7 upbm affinity estimate (log intensity, higher = more binding, comparable within an allelic series) in the assay with ALX1 [4]. For the same sequence, the binding signal with ALX3 [5] was 8.55 upbm affinity estimate (log intensity, higher = more binding, comparable within an allelic series); with SHOX [6], 9.76 upbm affinity estimate (log intensity, higher = more binding, comparable within an allelic series); with ALX1 [7] it was 11.3 upbm affinity estimate (log intensity, higher = more binding, comparable within an allelic series); in the assay with ALX3 [8], 12.5 upbm affinity estimate (log intensity, higher = more binding, comparable within an allelic series); with PROP1 [9] it was 11.3 upbm affinity estimate (log intensity, higher = more binding, comparable within an allelic series); with HESX1 [10] it was 9.41 upbm affinity estimate (log intensity, higher = more binding, comparable within an allelic series). The binding signal with PROP1 [11] is 11.1 upbm affinity estimate (log intensity, higher = more binding, comparable within an allelic series); in the assay with ALX3 [12], 10.6 upbm affinity estimate (log intensity, higher = more binding, comparable within an allelic series); in the assay with HESX1 [13] it was 10.7 upbm affinity estimate (log intensity, higher = more binding, comparable within an allelic series); with ALX3 [14] it was 10.2 upbm affinity estimate (log intensity, higher = more binding, comparable within an allelic series); in the assay with PROP1 [15], 7.88 upbm affinity estimate (log intensity, higher = more binding, comparable within an allelic series); in the assay with HESX1 [16], 8.02 upbm affinity estimate (log intensity, higher = more binding, comparable within an allelic series). In addition, the binding signal with ALX1 [17] is 12.4 upbm affinity estimate (log intensity, higher = more binding, comparable within an allelic series); with ALX3 [18] it was 8.67 upbm affinity estimate (log intensity, higher = more binding, comparable within an allelic series).
As to AACAATTA, the binding signal with HESX1 [1] was 12 upbm affinity estimate (log intensity, higher = more binding, comparable within an allelic series); with SHOX [2] it was 11.5 upbm affinity estimate (log intensity, higher = more binding, comparable within an allelic series); in the assay with ALX4 it was 12.8 upbm affinity estimate (log intensity, higher = more binding, comparable within an allelic series); with HESX1 [3], 12.2 upbm affinity estimate (log intensity, higher = more binding, comparable within an allelic series); with MSX2 it was 12.8 upbm affinity estimate (log intensity, higher = more binding, comparable within an allelic series); in the assay with ALX3 [5], 8.48 upbm affinity estimate (log intensity, higher = more binding, comparable within an allelic series). Moreover, the binding signal in the assay with SHOX [6] was 9.19 upbm affinity estimate (log intensity, higher = more binding, comparable within an allelic series); with ALX3 [8], 12.2 upbm affinity estimate (log intensity, higher = more binding, comparable within an allelic series); in the assay with PROP1 [9], 11.1 upbm affinity estimate (log intensity, higher = more binding, comparable within an allelic series); with HESX1 [10] it was 8.73 upbm affinity estimate (log intensity, higher = more binding, comparable within an allelic series); with PROP1 [11] it was 11.2 upbm affinity estimate (log intensity, higher = more binding, comparable within an allelic series); with ALX3 [12] it was 10.3 upbm affinity estimate (log intensity, higher = more binding, comparable within an allelic series). The binding signal with HESX1 [13] was 10.6 upbm affinity estimate (log intensity, higher = more binding, comparable within an allelic series); with ALX3 [14], 9.75 upbm affinity estimate (log intensity, higher = more binding, comparable within an allelic series); with PROP1 [15], 7.78 upbm affinity estimate (log intensity, higher = more binding, comparable within an allelic series); with HESX1 [16], 7.66 upbm affinity estimate (log intensity, higher = more binding, comparable within an allelic series); in the assay with ALX3 [18], 8.6 upbm affinity estimate (log intensity, higher = more binding, comparable within an allelic series).
Take GGCAGGCC: the binding signal with HESX1 [1] is 6.38 upbm affinity estimate (log intensity, higher = more binding, comparable within an allelic series); with HESX1 [3], 6.43 upbm affinity estimate (log intensity, higher = more binding, comparable within an allelic series); in the assay with ALX1 [4] it was 6.33 upbm affinity estimate (log intensity, higher = more binding, comparable within an allelic series); with ALX1 [7] it was 6.11 upbm affinity estimate (log intensity, higher = more binding, comparable within an allelic series); in the assay with HESX1 [10], 6.29 upbm affinity estimate (log intensity, higher = more binding, comparable within an allelic series); with HESX1 [13], 6.43 upbm affinity estimate (log intensity, higher = more binding, comparable within an allelic series). The binding signal was 6.33 upbm affinity estimate (log intensity, higher = more binding, comparable within an allelic series) in the assay with HESX1 [16] and 6.33 upbm affinity estimate (log intensity, higher = more binding, comparable within an allelic series) in the assay with ALX1 [17].
